KAT2A inh: inhibitors of human GCN5L2 histone acetyltransferase | Potency, µM (doses to about 58.9 µM), most hits filed as inhibitors | hit rate 0.21% among 390,000 | GCN5L2 HAT assay, ThioGlo1 CoA-SH fluorescence | AID 504327
Target sequence (Q92830 whole entry, looked up): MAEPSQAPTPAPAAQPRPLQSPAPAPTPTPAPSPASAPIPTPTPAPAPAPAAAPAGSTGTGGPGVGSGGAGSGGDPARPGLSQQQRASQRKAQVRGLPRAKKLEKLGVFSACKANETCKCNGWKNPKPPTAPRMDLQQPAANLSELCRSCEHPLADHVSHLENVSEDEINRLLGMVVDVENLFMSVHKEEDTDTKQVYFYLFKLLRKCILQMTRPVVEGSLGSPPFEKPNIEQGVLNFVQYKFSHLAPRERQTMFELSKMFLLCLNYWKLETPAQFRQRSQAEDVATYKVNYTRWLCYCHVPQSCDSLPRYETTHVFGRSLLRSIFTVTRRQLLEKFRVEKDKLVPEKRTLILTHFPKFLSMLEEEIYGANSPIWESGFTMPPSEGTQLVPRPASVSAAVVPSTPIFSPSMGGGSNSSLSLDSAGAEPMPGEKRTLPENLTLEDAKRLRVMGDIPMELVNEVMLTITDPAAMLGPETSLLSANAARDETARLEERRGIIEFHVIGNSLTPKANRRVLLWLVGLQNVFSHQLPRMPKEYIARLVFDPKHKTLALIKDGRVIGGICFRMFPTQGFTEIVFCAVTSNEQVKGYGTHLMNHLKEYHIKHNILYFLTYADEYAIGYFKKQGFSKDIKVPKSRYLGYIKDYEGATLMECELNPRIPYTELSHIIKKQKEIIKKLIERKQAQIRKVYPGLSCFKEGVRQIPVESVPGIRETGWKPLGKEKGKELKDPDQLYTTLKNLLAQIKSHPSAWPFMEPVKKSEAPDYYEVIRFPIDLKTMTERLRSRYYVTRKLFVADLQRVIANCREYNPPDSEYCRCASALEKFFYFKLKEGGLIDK
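Titration-based screen in which CoA formation is detected via maleimide probe ThioGlo1 (50uM) turning fluorescent on thiol reaction; substrates H3(1-25) 75uM and acetyl-CoA 70uM, GCN5L2 20nM, 20 min incubation at room temperature.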
VDR inh: blocks the human vitamin D receptor; P11473; VDR-SRC2-3 peptide fluorescence polarization, 2 h; Potency, µM, most hits filed as inhibitors; hit rate 0.93% among 400,000
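Measured by FP: displacement of SRC2-3 coactivator peptide from VDR by library compounds, following a two-hour ambient incubation.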
TRb SRC2 PPI: disrupts binding of human TR beta to SRC2. P10828. TRbeta-SRC2 peptide binding, fluorescence polarization; receptor liganded with 1 µM T3. Potency, µM (doses to about 106 µM), actives largely listed as inhibitors. hit rate 0.065% among 280,000; note: nearly all actives have a fitted effect of over 50% in size
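Quantitative HTS by FP: 0.6 uM TRb LBD, 20 nM labeled SRC2 20-mer, 1 uM T3, 5% DMSO; 5 hr ambient incubation; % activity per concentration and potencies from concentration series.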
TexasRed fluor: alters Texas Red total fluorescence, flagging assay interference. Potency, µM (highest dose often 106 µM). hit rate 0.29% among 280,000. TRb/SRC2 Texas Red total fluorescence interference; active = well fitted curve in either direction with a large enough effect; inconclusive = small, poorly fitted or top-dose-only effect
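Human TRb ligand-binding domain at 0.6 uM with 20 nM Texas Red SRC2 peptide in Tris buffer containing 1 uM T3 and 5% DMSO, incubated with compound 5 h at ambient temperature. Total fluorescence (555/632 nm) calculated as parallel + 2 × perpendicular.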
RGS12 GoLoco inh: RGS12 GoLoco-Gai1 interaction inhibition. P63096. hit rate 0.44% among 230,000. Gai1:RGS12 GoLoco peptide FP, rhodamine, 10 min. AID 880. Potency, µM (titrated, usually from 61.6 µM), most hits filed as inhibitors; active = well fitted inhibition curve with a large enough effect, not every such curve was filed as active; inactive = no such curve, though single readings can be large or run the other way; note: nearly all actives have a fitted effect of over 30% in size
Each line names hits and unclear results; the compound was inactive in the other large screens; ! = repeats disagree; [ ] = remark or other dose. An excerpt weighted towards active compounds, which were near 1.2% of everything screened. Unless noted, calls come from the whole dose curve; as a rule, active = well fitted curve in the direction sought with a large enough effect; inconclusive = small, poorly fitted or top-dose-only effect, or another doubt; inactive = no such curve, though single readings can be large; an effect the other way counts as inactive or inconclusive.

CCCCNC(=O)OCC#CI	none (no result: KAT2A inh, VDR inh, RGS12 GoLoco inh)
C1=Cc2cccc3cccc1c23	none (no result: KAT2A inh, VDR inh, RGS12 GoLoco inh)
COC[C@H]1OC(=O)c2coc3c2[C@@]1(C)C1=C(C3=O)[C@@H]2CCC(=O)[C@@]2(C)C[C@H]1OC(C)=O	VDR inh 71µM, TRb SRC2 PPI 35µM, TexasRed fluor 45µM[fluorescent]
COC(=O)c1c(C(F)F)nc(C(F)(F)F)c(C2=NCCS2)c1CC(C)C	none (no result: KAT2A inh, VDR inh, RGS12 GoLoco inh)
COc1cc(C=C2C(=O)NC(=O)NC2=O)ccc1OS(=O)(=O)c1ccccc1[N+](=O)[O-]	VDR inh 45µM (no result: TRb SRC2 PPI, TexasRed fluor, RGS12 GoLoco inh)
COc1cc(C=C2C(=O)NC(=O)NC2=O)cc(OC)c1OC	VDR inh inconclusive
CCOc1ccc(-c2nc3ccc(-c4nc5ccc(N6CCN(C)CC6)cc5[nH]4)cc3[nH]2)cc1	KAT2A inh 11µM
CCCCNC(=O)c1c(N)n(CCCOC)c2nc3ccccc3nc12	VDR inh 50µM, TRb SRC2 PPI inconclusive
CCC(C)N1C(=O)/C(=C\c2cnc(N(C)C)nc2)C(=O)NC1=S (stereo not given)	VDR inh 45µM
c1ccc(-c2ccccc2)cc1	none (no result: KAT2A inh, VDR inh)
O=C(O)COc1ccc(Cl)cc1	none (no result: KAT2A inh, VDR inh, RGS12 GoLoco inh)
O=C1NC(=O)C(=Cc2ccc(OCCOc3ccc([N+](=O)[O-])cc3)cc2)C(=O)N1	VDR inh 50µM
[Hg+][c]1ccccc1	KAT2A inh 0.45µM, VDR inh 13µM (no result: RGS12 GoLoco inh)
COCCCNC(=O)c1c(NC(=O)c2ccco2)n(Cc2ccccc2)c2nc3ccccc3nc12	VDR inh 45µM
CN1C[C@H](C(=O)N[C@]2(C)O[C@@]3(O)[C@@H]4CCCN4C(=O)[C@H](Cc4ccccc4)N3C2=O)C=C2c3cccc4[nH]cc(c34)C[C@H]21	KAT2A inh inconclusive, VDR inh 14µM, TexasRed fluor inconclusive
Cc1nn(CCC#N)c2c1P(=S)(N1CCCC1)OC(c1ccc(F)cc1)=N2 (stereo not given)	VDR inh 25µM
CCC(C)N1C(=O)/C(=C\c2ccc(N3CCCCCC3)cc2)C(=O)NC1=S (stereo not given)	none
CCCCCCCCCCCC#N	none (no result: KAT2A inh, VDR inh, RGS12 GoLoco inh)
Cc1ccc(C)c(NC(=S)NC2CC3CCC(C2)N3Cc2ccco2)c1 (stereo not given)	KAT2A inh 2µM
Cc1cc(C2CC2)nc(Nc2ccccc2)n1	none (no result: KAT2A inh, VDR inh, RGS12 GoLoco inh)
CC(O)CN(CC(C)O)CC(C)O (stereo not given)	none (no result: KAT2A inh, VDR inh, RGS12 GoLoco inh)
CC(C)C[C@H]1C(=O)N2CCC[C@@H]2[C@]2(O)O[C@](NC(=O)[C@H]3C=C4c5cccc6[nH]c(Br)c(c56)C[C@H]4N(C)C3)(C(C)C)C(=O)N12	none
CC1=CC(c2ccccc2)NC(=S)N1 (stereo not given)	VDR inh 79µM
CC1(C)CC(=O)C(C2(O)C(=O)NC(=O)NC2=O)=C(O)C1	VDR inh 45µM
COC(=O)c1c(C)n(Cc2ccco2)c2ccc(O)cc12	none
CCOP(=S)(S)OCC	none (no result: KAT2A inh, VDR inh, RGS12 GoLoco inh)
CCOc1ccc(C=C2C(=O)NC(=S)NC2=O)cc1OCC	VDR inh 28µM (no result: KAT2A inh, TRb SRC2 PPI, TexasRed fluor, RGS12 GoLoco inh)
CC(C)C[C@H]1C(=O)N2CCC[C@H]2[C@]2(O)O[C@](NC(=O)[C@@H]3C=C4c5cccc6[nH]cc(c56)C[C@H]4N(C)C3)(C(C)C)C(=O)N12	VDR inh 79µM (no result: TRb SRC2 PPI, TexasRed fluor, RGS12 GoLoco inh)
Oc1ccc(C(c2ccc(O)cc2)(C(F)(F)F)C(F)(F)F)cc1	none (no result: KAT2A inh, VDR inh, RGS12 GoLoco inh)
CCOc1cc(C=C2C(=O)NC(=O)NC2=O)ccc1OS(=O)(=O)c1ccccc1	VDR inh 79µM
CC(C)C[C@H]1C(=O)N2CCC[C@H]2[C@]2(O)O[C@](NC(=O)[C@@H]3C=C4c5cccc6[nH]c(Br)c(c56)C[C@H]4N(C)C3)(C(C)C)C(=O)N12	VDR inh 28µM!
CCOc1cc(C=C2C(=O)NC(=O)NC2=O)ccc1OCC(=O)N1CCOCC1	VDR inh inconclusive
CO/N=C(/C(=O)OC)c1ccccc1COc1ccccc1C	none (no result: KAT2A inh, VDR inh, RGS12 GoLoco inh)
CC(C)CNC(=O)c1c(N)n(Cc2ccc3c(c2)OCO3)c2nc3ccccc3nc12	none
CC[C@@H](CO)NC(=O)[C@@H]1C=C2c3cccc4c3c(cn4C)C[C@H]2N(C)C1	KAT2A inh inconclusive, VDR inh 28µM!, TRb SRC2 PPI inconclusive, TexasRed fluor inconclusive
CN(c1c(Br)cc(Br)cc1Br)c1c([N+](=O)[O-])cc([N+](=O)[O-])cc1C(F)(F)F	none (no result: KAT2A inh, VDR inh, RGS12 GoLoco inh)
